Data as given in PubChem BioAssay (NCI).
About 83,000 compounds went through this panel and 20% of them were active in at least one assay; those are over-represented in the sample as a whole.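 Values shown are percent growth following 48 h exposure of cells in 96-well plates to a single concentration of compound; below 10 was considered active.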 Calls of active or inactive are those of the source.

Experiments:
Experiment in all cases: NCI-60 one-dose screen, 48 h (100 = growth as untreated, 0 = no growth, -100 = all killed)
Settings in all cases: 10 µM unless noted
DU-145 prostate = system: DU-145 prostate
K-562 leukemia = system: K-562 leukemia
MALME-3M melanoma = system: MALME-3M melanoma
MDA-MB-231 breast = system: MDA-MB-231 breast
RXF 393 renal = system: RXF 393 renal
SF-268 CNS = system: SF-268 CNS
SF-295 CNS = system: SF-295 CNS
SF-539 CNS = system: SF-539 CNS
UACC-257 melanoma = system: UACC-257 melanoma
M14 melanoma = system: M14 melanoma
HCT-15 colon = system: HCT-15 colon
HT29 colon = system: HT29 colon
SNB-75 CNS = system: SNB-75 CNS
SNB-19 CNS = system: SNB-19 CNS
U251 CNS = system: U251 CNS
PC-3 prostate = system: PC-3 prostate
SK-MEL-5 melanoma = system: SK-MEL-5 melanoma
UACC-62 melanoma = system: UACC-62 melanoma
LOX IMVI melanoma = system: LOX IMVI melanoma
SK-MEL-28 melanoma = system: SK-MEL-28 melanoma

Measured: growth

COc1ccc(-c2nc3c(c(=O)n2C(C)=O)C(c2ccc(Cl)cc2)c2sc4c(Cl)cccc4c2O3)cc1 (stereo not given)
active: DU-145 prostate -5.67% | K-562 leukemia 2.48% | MDA-MB-231 breast -41.2% | RXF 393 renal -27.4% | SF-268 CNS -9.95% | SF-295 CNS 1.12% | SF-539 CNS -51.8% | M14 melanoma -36.3% | HCT-15 colon -29.1% | HT29 colon -49.4% | SNB-75 CNS -12.7% | U251 CNS -34.3% | PC-3 prostate 1.24% | SK-MEL-5 melanoma -23.3% | UACC-62 melanoma 5.57% | LOX IMVI melanoma -49.6%
inactive: MALME-3M melanoma 39.8% | UACC-257 melanoma 12.2% | SNB-19 CNS 12.7% | SK-MEL-28 melanoma 23.4%

COc1nc(N(C)O)nc(N(C)O)n1
inactive: DU-145 prostate 23.5% | K-562 leukemia 20.3% | MALME-3M melanoma 58.6% | MDA-MB-231 breast 49.1% | RXF 393 renal 58.5% | SF-268 CNS 30.9% | SF-295 CNS 60.6% | SF-539 CNS 20.1% | UACC-257 melanoma 39.6% | M14 melanoma 15% | HCT-15 colon 23.9% | HT29 colon 46.3% | SNB-75 CNS 74.5% | SNB-19 CNS 31.8% | U251 CNS 27.2% | PC-3 prostate 42.9% | SK-MEL-5 melanoma 13.1% | UACC-62 melanoma 11.5% | LOX IMVI melanoma 14.8% | SK-MEL-28 melanoma 53.2%

COc1cc(C(=O)/C=C/c2c(C(F)(F)F)nc3sccn23)cc(OC)c1OC
inactive: DU-145 prostate 10.7% | MALME-3M melanoma 78.6% | MDA-MB-231 breast 29.1% | SF-268 CNS 16.1% | UACC-257 melanoma 13.4% | SNB-75 CNS 29.8% | SNB-19 CNS 20.7% | PC-3 prostate 16.4%
active: K-562 leukemia -16.1% | RXF 393 renal -55.7% | SF-295 CNS -2.07% | SF-539 CNS -59.1% | M14 melanoma -39.2% | HCT-15 colon -62.2% | HT29 colon -11.8% | U251 CNS 4.46% | SK-MEL-5 melanoma 5.95% | UACC-62 melanoma -13.8% | LOX IMVI melanoma -57.9% | SK-MEL-28 melanoma -18.4%

Cc1cc(NCCCCNc2ccnc3cc(Cl)ccc23)nc(Nc2ccc(C(=O)N3CCCCC3)cc2)n1
inactive: DU-145 prostate 21.8% | SNB-19 CNS 25.1% | PC-3 prostate 12.2%
active: K-562 leukemia -46.2% | MALME-3M melanoma -76.3% | MDA-MB-231 breast -41.1% | RXF 393 renal -74.4% | SF-268 CNS -38.3% | SF-295 CNS -60.3% | SF-539 CNS -79.6% | UACC-257 melanoma -67.5% | M14 melanoma -85% | HCT-15 colon -31.6% | HT29 colon -25.4% | SNB-75 CNS -73.4% | U251 CNS -36.3% | SK-MEL-5 melanoma -96.5% | UACC-62 melanoma -57.8% | LOX IMVI melanoma -78.3% | SK-MEL-28 melanoma -76.5%

CC(C)(C)OC(=O)Nc1ccc2c(c1)C(NC(=O)Nc1cccc(C#N)c1)CC(C)(C)O2 (stereo not given)
active: SK-MEL-5 melanoma -5.57%
inactive: DU-145 prostate 71.6% | K-562 leukemia 23.3% | MALME-3M melanoma 39% | MDA-MB-231 breast 68.8% | RXF 393 renal 72.4% | SF-268 CNS 53.4% | SF-295 CNS 31.9% | SF-539 CNS 66.8% | UACC-257 melanoma 27.2% | M14 melanoma 47.5% | HCT-15 colon 34.2% | HT29 colon 55% | SNB-75 CNS 71.8% | SNB-19 CNS 52.4% | U251 CNS 32.7% | PC-3 prostate 30.5% | UACC-62 melanoma 34.6% | LOX IMVI melanoma 26.9% | SK-MEL-28 melanoma 74.7%

Cc1ccc2nc(NC(=O)CSc3nc(Nc4ccc([N+](=O)[O-])cc4)c(C#N)c(-c4ccccc4)n3)sc2c1
inactive: DU-145 prostate 104% | K-562 leukemia 87.6% | MALME-3M melanoma 110% | MDA-MB-231 breast 93.7% | RXF 393 renal 92.7% | SF-268 CNS 93.7% | SF-295 CNS 95.6% | SF-539 CNS 92.8% | UACC-257 melanoma 105% | M14 melanoma 114% | HCT-15 colon 93.6% | HT29 colon 96.7% | SNB-75 CNS 85.6% | SNB-19 CNS 93.9% | U251 CNS 93.2% | PC-3 prostate 93.8% | SK-MEL-5 melanoma 98% | UACC-62 melanoma 86% | LOX IMVI melanoma 96.7% | SK-MEL-28 melanoma 109%

Cc1ccc(C(=O)C2=C(O)C(=O)N(Cc3cccnc3)C2c2ccccc2F)o1 (stereo not given)
inactive: DU-145 prostate 105% | K-562 leukemia 76.7% | MALME-3M melanoma 101% | MDA-MB-231 breast 106% | RXF 393 renal 95.8% | SF-268 CNS 98.1% | SF-295 CNS 93.1% | SF-539 CNS 95.1% | UACC-257 melanoma 95.7% | M14 melanoma 101% | HCT-15 colon 93.8% | HT29 colon 108% | SNB-75 CNS 94.6% | SNB-19 CNS 105% | U251 CNS 91.6% | PC-3 prostate 96.7% | SK-MEL-5 melanoma 100% | UACC-62 melanoma 102% | LOX IMVI melanoma 80.8% | SK-MEL-28 melanoma 115%

O=c1[nH][n+](-c2ccc(Cl)cc2)no1
active: UACC-62 melanoma 5.96%
inactive: DU-145 prostate 59.7% | K-562 leukemia 10.4% | MALME-3M melanoma 84.7% | MDA-MB-231 breast 70.7% | RXF 393 renal 121% | SF-268 CNS 47.7% | SF-295 CNS 34.5% | SF-539 CNS 66.7% | UACC-257 melanoma 64.9% | M14 melanoma 81.5% | HCT-15 colon 34.5% | HT29 colon 95% | SNB-75 CNS 74.4% | SNB-19 CNS 91.3% | U251 CNS 83.2% | PC-3 prostate 72% | SK-MEL-5 melanoma 96.1% | LOX IMVI melanoma 28.4% | SK-MEL-28 melanoma 77.3%

CCCCCCCCCCCCCCCCCCOc1ccc(CC(=O)OCC[N+]2(C)CCCC2)cc1
inactive: DU-145 prostate 106% | K-562 leukemia 92.2% | MALME-3M melanoma 117% | MDA-MB-231 breast 111% | RXF 393 renal 101% | SF-268 CNS 104% | SF-295 CNS 90.6% | SF-539 CNS 99.7% | UACC-257 melanoma 107% | M14 melanoma 97.9% | HCT-15 colon 97.8% | HT29 colon 98.6% | SNB-75 CNS 106% | SNB-19 CNS 90.8% | U251 CNS 85.8% | PC-3 prostate 99.9% | SK-MEL-5 melanoma 103% | UACC-62 melanoma 96.2% | LOX IMVI melanoma 42.5% | SK-MEL-28 melanoma 106%

O=C(COc1ccc(/C=C2\Oc3ccccc3C2=O)cc1)c1ccc(Cl)cc1
inactive: DU-145 prostate 119% | K-562 leukemia 93.7% | MALME-3M melanoma 111% | MDA-MB-231 breast 85.7% | RXF 393 renal 91.8% | SF-268 CNS 106% | SF-295 CNS 309% | SF-539 CNS 96.7% | UACC-257 melanoma 117% | M14 melanoma 108% | HCT-15 colon 106% | HT29 colon 107% | SNB-75 CNS 103% | SNB-19 CNS 94.3% | U251 CNS 104% | PC-3 prostate 98.2% | SK-MEL-5 melanoma 109% | UACC-62 melanoma 88.2% | LOX IMVI melanoma 95.8% | SK-MEL-28 melanoma 120%

N#Cc1c(N)nc2c(C#N)c(NC(=O)c3ccccc3)nn2c1-c1ccccc1
inactive: DU-145 prostate 102% | K-562 leukemia 73.1% | MALME-3M melanoma 102% | MDA-MB-231 breast 84.3% | RXF 393 renal 83.5% | SF-268 CNS 86.2% | SF-295 CNS 90% | SF-539 CNS 94.2% | UACC-257 melanoma 105% | M14 melanoma 87.3% | HCT-15 colon 81.2% | HT29 colon 99% | SNB-75 CNS 83% | SNB-19 CNS 89.6% | U251 CNS 106% | PC-3 prostate 75.7% | SK-MEL-5 melanoma 78.4% | UACC-62 melanoma 91.2% | LOX IMVI melanoma 86.3% | SK-MEL-28 melanoma 103%

Cc1ccc2nc(NC(=O)CSc3nc(-c4ccccc4)c(C#N)c(=O)n3Cc3ccccc3)sc2c1
inactive: DU-145 prostate 103% | K-562 leukemia 73.3% | MALME-3M melanoma 78.6% | MDA-MB-231 breast 82.5% | RXF 393 renal 75.8% | SF-268 CNS 92.1% | SF-295 CNS 95.3% | SF-539 CNS 90.4% | UACC-257 melanoma 98.3% | M14 melanoma 88.1% | HCT-15 colon 96.6% | HT29 colon 105% | SNB-75 CNS 63.5% | SNB-19 CNS 78.3% | U251 CNS 87.8% | PC-3 prostate 71.9% | SK-MEL-5 melanoma 83.1% | UACC-62 melanoma 53.5% | LOX IMVI melanoma 83.1% | SK-MEL-28 melanoma 79.1%

CCCCc1ccc(Nc2ccc(Nc3ccc(CCCC)cc3S(=O)(=O)O)c3c2C(=O)c2ccccc2C3=O)c(S(=O)(=O)O)c1
inactive: DU-145 prostate 107% | K-562 leukemia 114% | MALME-3M melanoma 110% | MDA-MB-231 breast 83.1% | RXF 393 renal 95% | SF-268 CNS 99.7% | SF-295 CNS 101% | SF-539 CNS 96.5% | UACC-257 melanoma 88.3% | M14 melanoma 101% | HCT-15 colon 104% | HT29 colon 113% | SNB-75 CNS 89.9% | SNB-19 CNS 104% | U251 CNS 103% | PC-3 prostate 39.1% | SK-MEL-5 melanoma 91.9% | UACC-62 melanoma 84.5% | LOX IMVI melanoma 86.4% | SK-MEL-28 melanoma 108%

COc1ccc(-c2nc3sccn3c2-c2cc(-c3cc(OC)c(OC)c(OC)c3)on2)cc1
inactive: DU-145 prostate 93.3% | K-562 leukemia 47.4% | MALME-3M melanoma 105% | MDA-MB-231 breast 80.9% | RXF 393 renal 110% | SF-268 CNS 98.2% | SF-295 CNS 109% | SF-539 CNS 73.7% | UACC-257 melanoma 141% | M14 melanoma 91.7% | HCT-15 colon 96.9% | HT29 colon 86.1% | SNB-75 CNS 77.4% | SNB-19 CNS 87.5% | U251 CNS 107% | PC-3 prostate 58.9% | SK-MEL-5 melanoma 68.7% | UACC-62 melanoma 89.1% | LOX IMVI melanoma 90.5% | SK-MEL-28 melanoma 127%

COC(=O)[C@]12CC[C@@H](C)[C@H](C)[C@@H]1C1=CC[C@@H]3[C@@]4(C)C(C=O)=C[C@@](C)(COC(C)=O)[C@@H]4C(=O)C[C@@]3(C)[C@]1(C)CC2
inactive: DU-145 prostate 42.6% | K-562 leukemia 24.3% | MALME-3M melanoma 65.7% | MDA-MB-231 breast 46.8% | RXF 393 renal 55.8% | SF-268 CNS 42.2% | SF-295 CNS 32.1% | SF-539 CNS 53.7% | UACC-257 melanoma 37.8% | M14 melanoma 19.5% | HCT-15 colon 21.5% | HT29 colon 23.8% | SNB-75 CNS 33.5% | SNB-19 CNS 37.4% | U251 CNS 27.1% | PC-3 prostate 13.3% | SK-MEL-5 melanoma 51.9% | UACC-62 melanoma 42.1% | LOX IMVI melanoma 33.5% | SK-MEL-28 melanoma 65.5%
